# According to the supplement of paper PMC8728848:
# Many of the other results were omitted from the sample, so the strongest signals are more common in it than they were.
# Legend:
# Experiment in all cases: glycan array binding signal (z-score within array); higher = stronger binding
# Conditions in all cases: glycan notation: IUPAC condensed, linker removed
# [1] = molecular target: Gal(b1-3)GlcNAc(b1-2)[Gal(b1-3)GlcNAc(b1-6)]Man(a1-6)[Gal(b1-3)GlcNAc(b1-2)Man(a1-3)]Man(b1-4)GlcNAc(b1-4)GlcNAc
# In short: (§1)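 Negative Z-scores can be read as non-binding. The Z-score is calculated within each array and then averaged across arrays of one protein sequence at different concentrations or buffers and across linkers. Arrays, 3228 in all, were curated from the Consortium for Functional Glycomics database and kept only where the protein sequence was available.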
# [2] = molecular target: Gal(b1-3)GlcNAc(b1-6)Gal(b1-4)GlcNAc
# In short: as §1
# [3] = molecular target: Gal(b1-3)[Neu5Ac(a2-6)]GalNAc
# In short: as §1
# [4] = molecular target: Gal(b1-4)GlcNAc(b1-2)Man
# In short: as §1
# [5] = molecular target: Gal(b1-4)GlcNAc(b1-2)[Gal(b1-4)GlcNAc(b1-4)]Man(a1-3)[Gal(b1-4)GlcNAc(b1-2)[Gal(b1-4)GlcNAc(b1-6)]Man(a1-6)]Man(b1-4)GlcNAc(b1-4)GlcNAc
# In short: as §1
# [6] = molecular target: Gal(b1-4)GlcNAc(b1-3)Gal(b1-4)GlcNAc(b1-3)Gal(b1-4)GlcNAc(b1-2)[Gal(b1-4)GlcNAc(b1-3)Gal(b1-4)GlcNAc(b1-3)Gal(b1-4)GlcNAc(b1-6)]Man(a1-6)[Gal(b1-4)GlcNAc(b1-3)Gal(b1-4)GlcNAc(b1-3)Gal(b1-4)GlcNAc(b1-2)Man(a1-3)]Man(b1-4)GlcNAc(b1-4)[Fuc(a1-6)]GlcNAc
# In short: as §1
# [7] = molecular target: Gal(b1-4)GlcNAc(b1-3)Gal(b1-4)GlcNAc(b1-3)Gal(b1-4)GlcNAc(b1-3)Gal(b1-4)GlcNAc(b1-3)Gal(b1-4)GlcNAc(b1-2)Man(a1-3)[Gal(b1-4)GlcNAc(b1-3)Gal(b1-4)GlcNAc(b1-3)Gal(b1-4)GlcNAc(b1-3)Gal(b1-4)GlcNAc(b1-3)Gal(b1-4)GlcNAc(b1-2)Man(a1-6)]Man(b1-4)GlcNAc(b1-4)GlcNAc
# In short: as §1
# [8] = molecular target: Gal(b1-4)GlcNAc(b1-3)Gal(b1-4)GlcNAc(b1-3)Gal(b1-4)GlcNAc(b1-3)Gal(b1-4)GlcNAc(b1-3)Gal(b1-4)GlcNAc(b1-2)[Gal(b1-4)GlcNAc(b1-3)Gal(b1-4)GlcNAc(b1-3)Gal(b1-4)GlcNAc(b1-3)Gal(b1-4)GlcNAc(b1-3)Gal(b1-4)GlcNAc(b1-6)]Man(a1-6)[Gal(b1-4)GlcNAc(b1-3)Gal(b1-4)GlcNAc(b1-3)Gal(b1-4)GlcNAc(b1-3)Gal(b1-4)GlcNAc(b1-3)Gal(b1-4)GlcNAc(b1-2)Man(a1-3)]Man(b1-4)GlcNAc(b1-4)[Fuc(a1-6)]GlcNAc
# In short: as §1
# [9] = molecular target: Gal6S(b1-4)Glc
# In short: as §1
# [10] = molecular target: GalNAc(b1-3)Gal(a1-4)Gal(b1-4)GlcNAc(b1-3)Gal(b1-4)Glc
# In short: as §1
# [11] = molecular target: GalNAc6S(b1-4)GlcNAc
# In short: as §1
# [12] = molecular target: GlcA3S(b1-3)Gal(b1-4)GlcNAc(b1-3)Gal(b1-4)Glc
# In short: as §1
# [13] = molecular target: GlcNAc(a1-6)Gal(b1-4)GlcNAc
# In short: as §1
# [14] = molecular target: GlcNAc(b1-2)[GlcNAc(b1-4)]Man(a1-3)[GlcNAc(b1-4)][GlcNAc(b1-2)Man(a1-6)]Man(b1-4)GlcNAc(b1-4)GlcNAc
# In short: as §1
# [15] = molecular target: GlcNAc(b1-3)Fuc
# In short: as §1
# [16] = molecular target: GlcNAc(b1-3)Gal(b1-4)GlcNAc(b1-3)Gal(b1-4)GlcNAc(b1-3)Gal(b1-4)GlcNAc(b1-3)Gal(b1-4)GlcNAc(b1-2)Man(a1-3)[GlcNAc(b1-3)Gal(b1-4)GlcNAc(b1-3)Gal(b1-4)GlcNAc(b1-3)Gal(b1-4)GlcNAc(b1-3)Gal(b1-4)GlcNAc(b1-2)Man(a1-6)]Man(b1-4)GlcNAc(b1-4)[Fuc(a1-6)]GlcNAc
# In short: as §1
# [17] = molecular target: GlcNAc(b1-3)[GlcNAc(b1-4)][GlcNAc(b1-6)]GlcNAc
# In short: as §1
# [18] = molecular target: Neu5Ac(a2-3)Gal(b1-3)GlcNAc(b1-2)Man(a1-3)[Neu5Ac(a2-3)Gal(b1-3)GlcNAc(b1-2)Man(a1-6)]Man(b1-4)GlcNAc(b1-4)GlcNAc
# In short: as §1
# [19] = molecular target: Neu5Ac(a2-3)Gal(b1-3)GlcNAc(b1-3)GalNAc
# In short: as §1
# [20] = molecular target: Neu5Ac(a2-3)Gal(b1-4)GlcNAc(b1-2)[Neu5Ac(a2-3)Gal(b1-4)GlcNAc(b1-4)]Man(a1-3)[GlcNAc(b1-4)][Neu5Ac(a2-3)Gal(b1-4)GlcNAc(b1-2)[Neu5Ac(a2-3)Gal(b1-4)GlcNAc(b1-6)]Man(a1-6)]Man(b1-4)GlcNAc(b1-4)GlcNAc
# In short: as §1
# [21] = molecular target: Neu5Ac(a2-3)Gal(b1-4)GlcNAc(b1-3)[Neu5Ac(a2-3)Gal(b1-4)GlcNAc(b1-6)]GalNAc
# In short: as §1
# [22] = molecular target: Neu5Ac(a2-3)Gal(b1-4)GlcNAc(b1-6)[Neu5Ac(a2-3)Gal(b1-3)]GalNAc
# In short: as §1
# [23] = molecular target: Neu5Ac(a2-3)Gal(b1-4)GlcNAc6S
# In short: as §1
# [24] = molecular target: Neu5Ac(a2-6)Gal(b1-4)GlcNAc(b1-2)Man(a1-6)[Man(a1-3)]Man(b1-4)GlcNAc(b1-4)GlcNAc
# In short: as §1
# [25] = molecular target: Neu5Ac(a2-8)Neu5Ac(a2-3)[GalNAc(b1-4)]Gal(b1-4)Glc
# In short: as §1
binder,measurement,setting,value
"CGL (Crenomytilus grayanus), H2FH31 (protein) MTTFLIKHKASGKFLHPYGGSSNPANNTKLVLHSDIHERMYFQFDVVDERWGYIKHVASGKIVHPYGGQANPPNETNMVLHQDRHDRALFAMDFFNDNIMHKGGKYIHPKGGSPNPPNNTETVIHGDKHAAMEFIFVSPKNKDKRVLVYA",glycan array binding signal (z-score),[1],1.87
same,glycan array binding signal (z-score),[2],0.949
same,glycan array binding signal (z-score),[3],-0.398
same,glycan array binding signal (z-score),[4],-0.334
same,glycan array binding signal (z-score),[5],1.1
same,glycan array binding signal (z-score),[6],3.3
same,glycan array binding signal (z-score),[7],3.18
same,glycan array binding signal (z-score),[8],3.77
same,glycan array binding signal (z-score),[9],-0.407
same,glycan array binding signal (z-score),[10],0.074
same,glycan array binding signal (z-score),[11],-0.377
same,glycan array binding signal (z-score),[12],-0.414
same,glycan array binding signal (z-score),[13],-0.356
same,glycan array binding signal (z-score),[14],-0.324
same,glycan array binding signal (z-score),[15],-0.323
same,glycan array binding signal (z-score),[16],-0.279
same,glycan array binding signal (z-score),[17],-0.327
same,glycan array binding signal (z-score),[18],-0.382
same,glycan array binding signal (z-score),[19],-0.337
same,glycan array binding signal (z-score),[20],-0.348
same,glycan array binding signal (z-score),[21],-0.248
same,glycan array binding signal (z-score),[22],-0.386
same,glycan array binding signal (z-score),[23],-0.278
same,glycan array binding signal (z-score),[24],-0.418
same,glycan array binding signal (z-score),[25],-0.366
